Our source for the outcome and AC50 values is PubChem BioAssay (EPA / NIEHS).

Each structure is given as a SMILES string. Activity calls are given as the source filed them. Rule for the calls: active = hit-call score of the fitted dose curve at least 0.9, where 1 is the maximum; inactive = score below 0.9.

Broadly, the AC50 is the concentration at which the activity in the assay is half-maximal.

A short description of the assay: ATG_Oct_MLP_CIS: Attagene CIS-FACTORIAL HepG2 Assay for human Octamer-Binding Transcription Factor (Oct) (AID 2282993). The note with it: HepG2 Attagene cis-factorial Oct reporter, mRNA; actives raise or lower the signal. Here is the method: ATG_CIS is a cell-based, multiplexed-readout assay that uses HepG2, a human liver cell line, with measurements taken at 24 hours after chemical dosing in a 24-well plate.ATG_Oct_MLP_CIS is one of 52 assay component(s) measured or calculated from the ATG_CIS assay. It is designed to make measurements of mRNA induction, a form of inducible reporter, as detected with fluorescence intensity signals by Reverse transcription polymerase chain reaction (RT-PCR) and Capillary electrophoresis technology.Data from the assay component ATG_Oct_MLP_CIS was analyzed into 1 assay endpoint. This assay endpoint, ATG_Oct_MLP_CIS, was analyzed with bidirectional fitting relative to DMSO as the negative control and baseline of activity. Using a type of inducible reporter, measures of mRNA for gain or loss-of-signal activity can be used to understand the reporter gene at the transcription factor-level as they relate to the gene POU2F1. Furthermore, this assay endpoint can be referred to as a primary readout, because this assay has produced multiple assay endpoints where this one serves a reporter gene function. To generalize the intended target to other relatable targets, this assay endpoint is annotated to the dna binding intended target family, where the subfamily is POU domain protein.
Human liver HepG2 cells are transiently transfected with multiple reporter transcription units (MRTUs) in 6-well plates using FuGene 6 reagent (Roche; 3 ml FuGene/1 mg DNA). The MRTU constructs are regulated by a cis-regulating element (promoter). […] A major difference between the CIS and TRANS system is that in CIS activities of endogenous TFs are measured, whereas the TRANS assay evaluates changes in activities of exogenous, chimeric NR-Gal4 proteins. […] At the end of 24 hour incubation, total RNA was isolated using TriZol reagent (Invitrogen). The isolated RNA is then reverse-transcribed using oligo(dT) primer and Mo-MLV reverse transcriptase (Invitrogen) with DNAse I (Ambion) treatment for 30 min. The one-tenth of the produced cDNA was amplified by PCR using Taq DNA polymerase (Invitrogen) and two reporter sequence-specific primers. The PCR products were fluorescently labeled by primer extension with 6-arboxyfluorescein (6-FAM) 5'-labeled reporter sequence-specific primer (2 min at 95 C, 20 s at 68 C and 10 min at 72 C) and these products were digested with 5U of HpaI (New England Biolabs) for 2h at 37 C. The fragments were purified using Qiaquick PCR columns (Qiagen), analyzed on an ABI 3130xL genetic analyzer (Applied Biosystems) with peak positions identified by using a set of X-rhodamine (ROX)-labeled MapMarker1000 molecular weight standards (BioVentures). The raw capillary electrophoresis data was processed using Attagraph software (Attagene).
On to `Cc1[nH]c(=O)c(C#N)cc1-c1ccncc1`, for which the outcome was inactive.
Same read-out and setting: in the case of `COc1ccccc1[N+](=O)[O-]` it was “inactive”.
For the compound `[O-]n1ccccc1=S.[O-]n1ccccc1=S.[Zn+2]`, the call was inactive.
Consider `COc1cccc(OC)c1O`, for which the compound was classed as inactive.
On the same count and under the same terms, in the case of `C[N+](C)(C)CCCCCC[N+](C)(C)C` it was “inactive”.
Still for that read-out and setting: in the case of `CN(C)c1cccc(O)c1` it was “inactive”; in that of `COC(CC(C)CCCC(C)(C)O)OC` (stereo not given), “inactive”.
On the same count and under the same terms, in the case of `CCCCC(CC)COC(=O)c1ccc(O)cc1` (stereo not given) it was “inactive”; in that of `CCCC1O[C@@H]2C[C@H]3[C@@H]4CCC5=CC(=O)C=C[C@]5(C)[C@H]4[C@@H](O)C[C@]3(C)[C@]2(C(=O)CO)O1` (stereo not given in full), “inactive”.
As to `CCOC(=O)CN`, the outcome was inactive.
Same read-out and setting: in the case of `COc1ccc(OC)c(N=Nc2c(O)ccc3ccccc23)c1` it was “inactive”.
`CCC(C)c1cc([N+](=O)[O-])cc([N+](=O)[O-])c1OC(=O)OC(C)C` (stereo not given): the compound was classed as inactive.
Same read-out and setting: in the case of `CCCCC1CCC(O)CC1` (stereo not given) it was “inactive”.
For the compound `O=C(O)c1cccnc1C(=O)O`, the compound was called inactive.
The same measure, in the same setting: in the case of `CN(C)CCOC(C)(c1ccccc1)c1ccccn1` (stereo not given) it was “inactive”.
Still for that read-out and setting: the entry for `CCOCCOCCOCC` is “inactive”; for `CCCOCCO` it is “inactive”; for `Brc1ccc(Br)c(Br)c1` it is “inactive”.
The same measure, in the same setting: the entry for `COC(=O)Nc1ccc(Cl)c(Cl)c1` is “inactive”.
Consider `CS(C)=O`, for which the compound was called inactive.
For `CC1(C)O[C@@H]2C[C@H]3[C@@H]4CCC5=CC(=O)C=C[C@]5(C)[C@@]4(F)[C@@H](O)C[C@]3(C)[C@]2(C(=O)CO)O1`, the compound was called inactive.
Consider `CCCCOCC`, for which the compound was called inactive.
On the same count and under the same terms, the entry for `COc1ccc(CCN2CCC(Nc3nc4ccccc4n3Cc3ccc(F)cc3)CC2)cc1` is “inactive”; for `C[C@H](CCC(=O)NCC(=O)O)[C@H]1CC[C@H]2[C@@H]3[C@H](O)C[C@@H]4C[C@H](O)CC[C@]4(C)[C@H]3C[C@H](O)[C@]12C` it is “inactive”; for `C=COCCOCCOC=C` it is “inactive”.
Turning to `CC(C)(N=C=O)c1cccc(C(C)(C)N=C=O)c1`, the outcome was inactive.
In the case of `O=C(Nc1ccc2c(c1)Cc1ccccc1-2)C(F)(F)F`, the concentration at half-maximal activity (AC50) is 24.5 µM (active).
As for `CC(C)NCC(O)COc1ccc(CC(N)=O)cc1` (stereo not given), the compound was classed as inactive.
Same read-out and setting: the entry for `C=Cc1ccc(C(C)(C)C)cc1` is “inactive”; for `C=CC(C)C#N` (stereo not given) it is “inactive”; for `CCCCCCCCCC(C)C=O` (stereo not given) it is “inactive”.
On the same count and under the same terms, in the case of `O=C(Nc1ccc2c(O)c(N=Nc3ccc(N=Nc4ccc(S(=O)(=O)O)cc4)cc3)c(S(=O)(=O)O)cc2c1)c1ccccc1` it was “inactive”; in that of `Nc1ccc(NCCO)c([N+](=O)[O-])c1`, “inactive”.
With `Cc1c(OCC(F)(F)F)ccnc1CS(=O)c1nc2ccccc2[nH]1` (stereo not given), the result was inactive.
On the same count and under the same terms, the entry for `CCCCCCCC(=O)OCCCCCC` is “inactive”.
As to `[Cl][Au]([Cl])[Cl]`, the compound was classed as inactive.
Still for that read-out and setting: in the case of `CCCCC(CC)COC(C)=O` (stereo not given) it was “inactive”; in that of `C=CCCC(=O)/C=C/C1C(C)=CCCC1(C)C` (stereo not given), “inactive”.
On the same count and under the same terms, in the case of `CCCCCC(C=O)=Cc1ccccc1` it was “inactive”.
Regarding `COC(=O)c1ccc([N+](=O)[O-])cc1`, the call was inactive.
